Experimental data taken from PubChem BioAssay AID1159580 (chemical genetic matrix, 2015).
In all, about 5,500 compounds went through this assay and about 2,000 (36%) were called active. About 18% were inconclusive and are not listed. Rule as the data show it: active = normalized growth mostly below about 0.91 (no sharp cut-off); inconclusive = no clear call, values can overlap the other calls; inactive = mostly above about 0.92. The list shows a part of the results.

Assay: chemical genetic growth profiling, strain panel (AID 1159580);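 also: tested at 20 µM; growth read once vehicle control cultures reached saturation at 30 °C; 1 = growth at the plate median or of vehicle wells; lower values mean less growth of the strain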
Details: growth OD

Measured: normalized growth

C[C@@H]1O[C@@H](O[C@H]2[C@@H](Oc3cc(O)c4c(c3)O[C@H](c3ccc(O)cc3)CC4=O)O[C@H](CO)[C@@H](O)[C@@H]2O)[C@H](O)[C@H](O)[C@H]1O
inactive: S. cerevisiae deletion strains, locus YJR075W, strain HOC1, stronger effect = lower value 0.996 | S. cerevisiae deletion strains, locus YKL009W, strain mrt4, stronger effect = lower value 0.997 | S. cerevisiae deletion strains, locus YKL068W, stronger effect = lower value 1 | S. cerevisiae deletion strains, locus YKL085W, strain MDH1 (second series), stronger effect = lower value 0.996 | S. cerevisiae deletion strains, locus YKL085W, strain MDH1, stronger effect = lower value 0.996 | S. cerevisiae deletion strains, locus YKL160W, strain elf1, stronger effect = lower value 0.971 | S. cerevisiae deletion strains, locus YKL190W, strain CNB1, stronger effect = lower value 1 | S. cerevisiae deletion strains, locus YKR001C, strain vps1, stronger effect = lower value 1.01 | S. cerevisiae deletion strains, locus YKR026C, strain gcn3, stronger effect = lower value 0.996 | S. cerevisiae deletion strains, locus YKR091W, strain srl3, stronger effect = lower value 0.969 | S. cerevisiae deletion strains, locus YLL001W, strain dnm1, stronger effect = lower value 0.952 | S. cerevisiae deletion strains, locus YLL026W, stronger effect = lower value 0.974 | S. cerevisiae deletion strains, locus YLL041C, strain sdh2, stronger effect = lower value 0.983 | S. cerevisiae deletion strains, locus YLR027C, strain aat2, stronger effect = lower value 0.967 | S. cerevisiae deletion strains, locus YLR039C, strain RIC1, stronger effect = lower value 0.97 | S. cerevisiae deletion strains, locus YLR058C, strain SHM2, stronger effect = lower value 0.977 | S. cerevisiae deletion strains, locus YLR102C, strain apc9, stronger effect = lower value 1 | S. cerevisiae deletion strains, locus YLR113W, strain HOG1, stronger effect = lower value 0.969 | S. cerevisiae deletion strains, locus YLR221C, strain rsa3, stronger effect = lower value 0.957 | S. cerevisiae deletion strains, locus YLR258W, strain gsy2, stronger effect = lower value 0.981 | S. cerevisiae deletion strains, locus YLR262C, strain YPT6 (second series), stronger effect = lower value 0.979 | S. cerevisiae deletion strains, locus YLR262C, strain YPT6, stronger effect = lower value 0.969 | S. cerevisiae deletion strains, locus YLR268W, strain sec22, stronger effect = lower value 1.01 | S. cerevisiae deletion strains, locus YLR320W, strain mms22, stronger effect = lower value 0.969 | S. cerevisiae deletion strains, locus YLR330W, strain CHS5, stronger effect = lower value 0.99 | S. cerevisiae deletion strains, locus YLR342W, strain FKS1 (second series), stronger effect = lower value 1.03 | S. cerevisiae deletion strains, locus YLR342W, strain FKS1, stronger effect = lower value 0.98 | S. cerevisiae deletion strains, locus YLR357W, strain rsc2, stronger effect = lower value 0.956 | S. cerevisiae deletion strains, locus YLR370C, strain arc18, stronger effect = lower value 0.981 | S. cerevisiae deletion strains, locus YLR371W, strain rom2, stronger effect = lower value 0.997 | S. cerevisiae deletion strains, locus YLR384C, strain iki3, stronger effect = lower value 0.963 | S. cerevisiae deletion strains, locus YLR418C, strain cdc73, stronger effect = lower value 1.03 | S. cerevisiae deletion strains, locus YML016C, strain PPZ1, stronger effect = lower value 0.984 | S. cerevisiae deletion strains, locus YML032C, strain rad52, stronger effect = lower value 0.996 | S. cerevisiae deletion strains, locus YML120C, strain ndi1, stronger effect = lower value 0.953 | S. cerevisiae deletion strains, locus YML124C, strain tub3, stronger effect = lower value 0.993 | S. cerevisiae deletion strains, locus YMR058W, strain fet3, stronger effect = lower value 0.972 | S. cerevisiae deletion strains, locus YMR078C, strain ctf18, stronger effect = lower value 0.993 | S. cerevisiae deletion strains, locus YMR125W, strain sto1, stronger effect = lower value 0.941 | S. cerevisiae deletion strains, locus YMR129W, stronger effect = lower value 0.974 | S. cerevisiae deletion strains, locus YMR205C, strain PFK2, stronger effect = lower value 0.962 | S. cerevisiae deletion strains, locus YMR223W, strain ubp8, stronger effect = lower value 0.991 | S. cerevisiae deletion strains, locus YMR231W, strain pep5, stronger effect = lower value 0.983 | S. cerevisiae deletion strains, locus YMR263W, strain SAP30, stronger effect = lower value 0.987 | S. cerevisiae deletion strains, locus YMR307W, strain GAS1, stronger effect = lower value 1.04 | S. cerevisiae deletion strains, locus YNL067W, strain RPL9B, stronger effect = lower value 1 | S. cerevisiae deletion strains, locus YNL071W, strain lat1, stronger effect = lower value 0.979 | S. cerevisiae deletion strains, locus YNL128W, strain TEP1, stronger effect = lower value 0.975 | S. cerevisiae deletion strains, locus YNL153C, strain GIM3, stronger effect = lower value 0.981 | S. cerevisiae deletion strains, locus YNL183C, strain NPR1, stronger effect = lower value 0.92 | S. cerevisiae deletion strains, locus YNL209W, strain ssb2, stronger effect = lower value 0.971 | S. cerevisiae deletion strains, locus YNL233W, strain BNI4, stronger effect = lower value 0.991 | S. cerevisiae deletion strains, locus YNL248C, strain rpa49, stronger effect = lower value 0.977 | S. cerevisiae deletion strains, locus YNL250W, strain rad50, stronger effect = lower value 0.982 | S. cerevisiae deletion strains, locus YNL271C, strain bni1, stronger effect = lower value 0.999 | S. cerevisiae deletion strains, locus YNL298W, strain CLA4, stronger effect = lower value 1 | S. cerevisiae deletion strains, locus YNL307C, strain MCK1, stronger effect = lower value 1 | S. cerevisiae deletion strains, locus YNL322C, strain KRE1 (second series), stronger effect = lower value 0.951 | S. cerevisiae deletion strains, locus YNL322C, strain KRE1, stronger effect = lower value 0.987 | S. cerevisiae deletion strains, locus YNR049C, strain mso1, stronger effect = lower value 0.961 | S. cerevisiae deletion strains, locus YNR052C, strain pop2, stronger effect = lower value 0.998 | S. cerevisiae deletion strains, locus YOL006C, strain TOP1, stronger effect = lower value 0.962 | S. cerevisiae deletion strains, locus YOL012C, strain htz1 1.14 | S. cerevisiae deletion strains, locus YOL147C, strain pex11, stronger effect = lower value 1 | S. cerevisiae deletion strains, locus YOR001W, strain rrp6, stronger effect = lower value 0.998 | S. cerevisiae deletion strains, locus YOR061W, strain CKA2, stronger effect = lower value 0.967 | S. cerevisiae deletion strains, locus YOR069W, strain VPS5, stronger effect = lower value 0.99 | S. cerevisiae deletion strains, locus YOR070C, strain gyp1, stronger effect = lower value 0.981 | S. cerevisiae deletion strains, locus YOR080W, strain dia2, stronger effect = lower value 0.967 | S. cerevisiae deletion strains, locus YOR083W, strain WHI5, stronger effect = lower value 0.947 | S. cerevisiae deletion strains, locus YOR106W, strain vam3, stronger effect = lower value 0.954 | S. cerevisiae deletion strains, locus YOR136W, strain idh2, stronger effect = lower value 0.999 | S. cerevisiae deletion strains, locus YOR144C, strain elg1, stronger effect = lower value 1 | S. cerevisiae deletion strains, locus YOR184W, strain ser1, stronger effect = lower value 0.991 | S. cerevisiae deletion strains, locus YOR231W, strain MKK1, stronger effect = lower value 0.98 | S. cerevisiae deletion strains, locus YOR265W, strain rbl2, stronger effect = lower value 0.983 | S. cerevisiae deletion strains, locus YOR270C, strain vph1, stronger effect = lower value 0.915 | S. cerevisiae deletion strains, locus YOR290C, strain snf2, stronger effect = lower value 0.919 | S. cerevisiae deletion strains, locus YOR316C, strain cot1, stronger effect = lower value 0.992 | S. cerevisiae deletion strains, locus YPL051W, strain arl3, stronger effect = lower value 0.987 | S. cerevisiae deletion strains, locus YPL055C, strain LGE1, stronger effect = lower value 0.973 | S. cerevisiae deletion strains, locus YPL078C, strain atp4, stronger effect = lower value 0.968 | S. cerevisiae deletion strains, locus YPL106C, strain sse1, stronger effect = lower value 0.942 | S. cerevisiae deletion strains, locus YPL240C, strain hsp82, stronger effect = lower value 0.973 | S. cerevisiae deletion strains, locus YPL241C, strain CIN2, stronger effect = lower value 0.991 | S. cerevisiae deletion strains, locus YPL256C, strain CLN2, stronger effect = lower value 0.998 | S. cerevisiae deletion strains, locus YPR119W, strain clb2, stronger effect = lower value 1 | S. cerevisiae deletion strains, locus YPR141C, strain kar3, stronger effect = lower value 0.992 | S. cerevisiae deletion strains, locus YPR163C, strain tif3, stronger effect = lower value 1 | S. cerevisiae deletion strains, locus YPR167C, strain met16, stronger effect = lower value 0.998 | S. cerevisiae deletion strains, strain wtn01, stronger effect = lower value 0.997 | S. cerevisiae strains, strain wild type, stronger effect = lower value 0.98
